Bioassay records deposited in PubChem BioAssay by several laboratories.
Cardio protect: cardioprotection against H2O2-induced cell death, primary screen, uHTS, H9c2 cells, ATPLite luminescence | H9c2 cardiomyocytes, H2O2 injury protection, 2 h | protection from H2O2 cell death, % at 20 µM | actives 0.63% (n = 360,000);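 active = compounds giving at least 50% protection of heart cells from peroxide-induced death in the single-dose screen, raw or plate-pattern-corrected value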;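 also: 0% = DMSO wells with peroxide and 100% = DMSO wells without peroxide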
sPLA2-III inh: human group III sPLA2 inhibitors, primary screen, biochemical, QFRET, BODIPY PC-A2 liposome substrate | Group 3 secretory phospholipase A2 (Homo sapiens), Q9NZ20 | QFRET BODIPY PC-A2 liposome hydrolysis, fluorescence | inhibition, % at 12.2 µM | actives 0.56% (n = 370,000);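 active = inhibition above mean plus 3 SD of compounds lying within the high and low control bounds, cut at about 19% in these data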;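 also: 0% = median of test compound wells and 100% = no enzyme DMSO wells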
Target sequence (Q9NZ20 whole entry, looked up): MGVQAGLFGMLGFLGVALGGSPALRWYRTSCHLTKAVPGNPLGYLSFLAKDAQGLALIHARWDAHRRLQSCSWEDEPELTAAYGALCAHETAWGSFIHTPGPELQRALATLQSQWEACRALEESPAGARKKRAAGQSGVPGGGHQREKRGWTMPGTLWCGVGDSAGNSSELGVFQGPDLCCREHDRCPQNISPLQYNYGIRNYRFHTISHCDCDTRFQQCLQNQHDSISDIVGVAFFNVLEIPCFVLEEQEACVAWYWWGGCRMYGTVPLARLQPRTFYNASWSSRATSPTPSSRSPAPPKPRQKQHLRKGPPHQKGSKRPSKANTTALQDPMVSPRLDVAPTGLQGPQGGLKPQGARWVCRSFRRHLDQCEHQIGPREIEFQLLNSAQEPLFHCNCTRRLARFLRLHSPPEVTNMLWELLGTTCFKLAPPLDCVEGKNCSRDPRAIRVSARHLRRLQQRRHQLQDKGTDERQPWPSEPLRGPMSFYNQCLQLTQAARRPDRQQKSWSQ
Rtt109 Vps75: inhibitors of C. albicans Rtt109/Vps75 HAT, primary screen, biochemical, ThioGlo CoA-SH fluorescence, plate reader; Histone acetyltransferase RTT109 (Candida albicans (strain SC5314 / ATCC MYA-2876)), …; inhibition, % at 34.9 µM; actives 0.16% (n = 330,000); purified Rtt109/Vps75, 4 h;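 active = inhibition of at least 50% in every replicate; inconclusive = best replicate reaches 50% inhibition but some replicates fall short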
Myeloid diff 2: induction of myeloid progenitor differentiation, primary screen, cell-based, flow cytometry, MLPCN library; ER-HoxA9 myeloid progenitors, lysozyme-GFP differentiation; calls only at 10 µM; actives 1% (n = 360,000); AID 624256, 2012;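 active = normalized GFP-positive differentiation at or above the plate's own cutoff, the solvent-only control mean plus 3 SD; inconclusive = no clear call, values can overlap the other calls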;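 also: cells exposed to compound for four days before flow analysis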
DAGLB inhibitor: DAGLB lipase inhibitors, primary screen, biochemical, fluorescence, HTS. Diacylglycerol lipase-beta (Homo sapiens), Q8NCG7. HEK293T DAGLB membrane lysate, EnzChek fluorogenic substrate. inhibition, % at 5.17 µM. actives 0.059% (n = 340,000); in the data active = inhibition above about 34%;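 also: 0% = enzyme with vehicle and 100% = wells lacking enzyme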
ABHD5 PLIN5 PPI: ABHD5-PLIN5 interaction inhibitors, primary screen, cell lysate, split luciferase complementation, luminescence; inhibition, % at 4 µM; Split G. princeps luciferase complementation, 4 h; Perilipin-5 (Homo sapiens) + 1-acylglycerol-3-phosphate O-acyltransferase ABHD5 (Homo …; actives 0.78% (n = 360,000);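 active = inhibition above the mean inhibition across every tested compound plus 3 SD, cut at about 22% in these data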;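 also: 0% = DMSO only wells and the 100% control is not disclosed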
sPLA2 confirm: human group III sPLA2 inhibitors, confirmation, biochemical, QFRET, triplicate | shares compounds with sPLA2-III inh | recombinant hGIII-sPLA2, BODIPY PC-A2 QFRET fluorescence | inhibition, % at 12.2 µM | actives 34% (n = 2,000);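 active = mean inhibition across triplicates above the hit cutoff set in the earlier primary screen, cut at about 19% in these data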;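 also: 0% = enzyme with DMSO and 100% = DMSO wells lacking enzyme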
535nm interf: 535nm fluorescence optical interference, confirmation, artefact control for HGIII-sPLA2 inhibitor project, biochemical, QFRET; shares compounds with sPLA2-III inh; BODIPY FL product fluorescence interference; inhibition, % at 12.2 µM; actives 8.5% (n = 2,000);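 active = average inhibition above the solvent-only control mean plus 3 SD, cut at about 6% in these data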;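 also: 0% = DMSO with substrate plus product and 100% = DMSO with substrate alone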
Numbers without * were called inactive; i = inactive; ? = inconclusive; nt = not tested or not shown; + = active, no number. An excerpt weighted towards active compounds, which were near 2.9% of everything screened.

SMILES	Cardio protect	sPLA2-III inh	Rtt109 Vps75	Myeloid diff 2	DAGLB inhibitor	ABHD5 PLIN5 PPI	sPLA2 confirm	535nm interf
CCN(CC)C(=O)CNC(=S)N(CCCN1CCOCC1)Cc1cccs1	3	20*	-1	i	-1	3	3	-11
COc1ccc2nc(NNC(=O)C3COc4ccccc4O3)sc2c1 (stereo unspecified)	7	22*	6	i	1	5	18	2
COc1cc(C=C2CN(C)C(=O)C2=O)ccc1O	-1	9	nt	i	4	9	nt	nt
C[C@H](CO)N1C[C@H](C)[C@H](CN(C)C(=O)c2ccc3ccn(C)c3c2)OCc2cnnn2CCCC1=O	13	3	nt	i	0	-6	nt	nt
O=C(O)c1ccccc1NN=C1CCCCC1	0	-5	6	i	-2	-3	nt	nt
COc1cc(NC(=O)NCc2ccco2)ccc1-c1ccc(NC(=O)NCc2ccco2)cc1OC	6	-10	2	i	11	-2	nt	nt
CCCCn1c(SCc2nc(N)nc(N3CCCCC3)n2)nc2c1c(=O)n(C)c(=O)n2C	12	21*	4	i	-3	-2	4	-32
COc1ccc2[nH]c3c(=O)n(CCCCC(=O)N4CCC(C(N)=O)CC4)c(=S)[nH]c3c2c1	0	nt	-3	i	-1	-7	nt	nt
CC(C)(C)C(=O)NC(=S)Nc1ccc(F)cc1	-8	23*	0	i	-5	3	11	-4
CN(C)S(=O)(=O)c1ccc(Cl)c(C(=O)NCC2CCCCC2)c1	3	-6	-6	i	-2	-6	nt	nt
CN(CC(=O)Nc1ccc(F)c(F)c1F)C(=O)CC1OC(=O)c2ccccc21 (stereo unspecified)	4	4	14	i	-1	-7	nt	nt
O=C(O)COCC(=O)Nc1ccc2c(c1)oc1ccccc12	5	17	-9	i	3	2	nt	nt
c1ccc(-c2nccnc2-c2ccccc2)cc1	2	22*	-16	i	-4	9	3	-4
CC(C)CCC(CCNCc1ccccn1)c1ccc2c(c1)OCO2 (stereo unspecified)	-2	23*	2	+	-2	5	-25	-26
CC(C)(C)NC(=O)C(c1ccc(-c2ccccc2)cc1)N(C[C@H]1CC[C@@H]([C@@H]2CC[C@H](CO)O2)O1)C(=O)c1ccc(-c2ccccc2)cc1 (stereo partly specified)	-12	nt	11	i	-1	4	nt	nt
Nc1ccc(N=Nc2ccccc2O)c(N)c1	-4	21*	nt	i	nt	-3	56*	21*
Cc1[nH]n(-c2ccccc2)c(=O)c1N=Nc1ccc2c(c1)OCCO2	2	5	1	i	4	0	nt	nt
CCCCNc1c(-c2ccc(SC(C)CC)cc2)nc2ccc(Cl)cn12 (stereo unspecified)	nt	23*	nt	i	nt	-18	-8	-7
O=C(COC(=O)c1cc(=O)c2ccccc2o1)Nc1ccc2ccccc2c1	0	22*	-6	i	-3	-2	2	-3
CC(C)=C1C2CCC1C1C(=O)N(c3nccs3)C(=O)C21 (stereo unspecified)	2	21*	-7	i	1	2	3	-2
CN(C)S(=O)(=O)c1cccc(C(=O)Nc2ccc(N3CCOCC3)cc2)c1	1	25*	-3	i	5	0	4	-2
COc1ccc2cc(CN(CCc3ccccc3)Cc3nnnn3CC3CCCO3)c(=O)[nH]c2c1 (stereo unspecified)	0	-16	-30	i	5	-28	nt	nt
Cn1ncc(Br)c1C(=O)N1CCc2ccccc21	-1	3	5	i	-1	0	nt	nt
OC1c2cc(Br)ccc2N=C2CCCCCN21 (stereo unspecified)	-6	20*	nt	i	nt	-4	-3	-7
CCCC(=O)NC(c1ccccc1)c1ccc2cccnc2c1O (stereo unspecified)	30	29*	4	?	14	18	17	-11
SMILES	Cardio protect	sPLA2-III inh	Rtt109 Vps75	Myeloid diff 2	DAGLB inhibitor	ABHD5 PLIN5 PPI	sPLA2 confirm	535nm interf
CC1(C)C(=O)Nc2ccccc2N1C(=O)COC(=O)c1cc(Cl)cc(Cl)c1	1	0	4	i	-5	10	nt	nt
CCCn1c(N)c(C(=O)CSc2n[nH]c(-c3ccc(C)cc3)n2)c(=O)[nH]c1=O	-2	1	-8	i	2	0	nt	nt
CC(=O)c1cccc(NC(=O)CSc2ccc(-c3ccccn3)nn2)c1	36	4	16	i	1	3	nt	nt
Cc1ccc(S(=O)(=O)N2CCN(C(=O)/C=C/c3ccco3)CC2)cc1	4	0	-10	i	1	1	nt	nt
CC1CN(C(=S)NC(=O)c2ccco2)CC(C)O1 (stereo unspecified)	0	22*	2	i	-1	2	0	-3
O=C(CN1C(=O)C2CC=CCC2C1=O)Nc1ccc(Br)cc1 (stereo unspecified)	-4	1	-1	i	1	-1	nt	nt
O=C(CNS(=O)(=O)c1ccc(F)cc1)N1CCCCCC1	-5	5	6	i	2	0	nt	nt
COc1ccc(NC(=S)NC(NC(=O)c2ccccc2Cl)C(Cl)(Cl)Cl)c([N+](=O)[O-])c1 (stereo unspecified)	-13	28*	9	i	7	-10	35*	7.2*
O=C(CSc1nnc(-c2ccc(O)cc2)n1Cc1ccco1)c1ccccc1	2	-62	-10	i	1	2	nt	nt
COc1ccc(CC(=O)NNC2=Nc3cccc4cccc2c34)cc1OC	3	-1	-13	i	4	9	nt	nt
CN1CCC[C@@H]1CCNC(=O)c1cccc2c1C(=O)c1ccc(N3CCCC3)cc1S2(=O)=O	15	78*	10	i	-3	8	-21	-31
CCOC(=S)SCC(=O)Nc1ncc(C)s1	-12	20*	47	i	1	2	-7	-7
S=C(NCCc1ccccc1)N/N=C/c1cccs1	-2	20*	nt	i	nt	3	20*	-1
